Screening results from PubChem.
Most compounds without a hit are left out; they make up all but 3% or so of the library.
SENP8 block-1: human SENP8 protease inhibitors, primary screen, biochemical, fluorescence, Nedd8 protein substrate, uHTS; AID 602440, 2012; 360,000 tested, 0.64% active; recombinant SENP8; Sentrin-specific protease 8 (Homo sapiens), Q96LD8; inhibition, % at 20 µM; in the data active = inhibition mostly above about 40%, no sharp cut-off; inactive = mostly below about 27%
Target sequence (Q96LD8 whole entry, looked up): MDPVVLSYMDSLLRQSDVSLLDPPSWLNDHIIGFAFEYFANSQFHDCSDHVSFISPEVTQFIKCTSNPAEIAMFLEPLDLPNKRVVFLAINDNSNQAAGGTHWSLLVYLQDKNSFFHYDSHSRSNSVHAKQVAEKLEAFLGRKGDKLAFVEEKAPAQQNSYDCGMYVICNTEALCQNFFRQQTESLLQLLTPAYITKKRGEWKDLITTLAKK
SENP7 block: SENP7 protease inhibitors, primary screen, biochemical, luminescence, uHTS | Sentrin-specific protease 7 (Homo sapiens), Q9BQF6 | recombinant SENP7, Z-RLRGG-aminoluciferin luminescence, 40 min | inhibition, % at 5 µM | 330,000 tested, 1.5% active | AID 434973, 2010;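 active = inhibition above about 50% at the single test dose, limit read from the data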
TRAIL sens C8: viability loss with TRAIL in NB7+C8 cells, primary screen, TRAIL sensitizer project, cell-based, ATPlite luminescence | 360,000 tested, 1% active | inhibition (viability loss, TRAIL sensitization), % at 10 µM;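 active = compounds causing at least 50% loss of cell viability in the single-dose screen, relative to plate controls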
PPC-1+TRAIL kill: compounds killing PPC-1 cancer cells with TRAIL present, primary screen, TRAIL potentiator project, ATPLite luminescence, uHTS; 220,000 tested, 0.41% active; PPC-1 cells + TRAIL, ATPLite viability luminescence; cell killing (% activity), % at 4 µM or 5 µM; AID 1443, 2008;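 active = cell killing above 50% in the first pass at 4 µM, then a duplicate retest at 5 µM averaging 50% or more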
SENP8 block-2: SENP8 protease inhibitors, primary screen, biochemical, luminescence. purified SENP8, Z-RLRGG-aminoluciferin cleavage. inhibition, % at 10 µM. 330,000 tested, 1.2% active. AID 2540, 2010; in the data active = inhibition above about 50%
SENP6 inh: SENP6 protease inhibitors, primary screen, biochemical, luminescence, uHTS; Sentrin-specific protease 6 (Homo sapiens), Q9GZR1; Recombinant SENP6 catalytic domain, aminoluciferin luminescence; inhibition, % at 10 µM; 330,000 tested, 1.8% active; AID 2599, 2010;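 active = inhibition above about 50% at the single tested dose, limit read from the data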
SENP8 confirm: SENP8 protease inhibitors, retest, confirmation, biochemical, luminescence, single concentration; shares compounds with SENP7 block; Recombinant SENP8, Z-RLRGG-aminoluciferin luminescence, 60 min; inhibition, % at 12.5 µM; 6,200 tested, 40% active; AID 488912, 2010;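 active = mean inhibition across replicates above about 50%, limit read from the data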
SENP6 conf: SENP6 protease inhibitors, confirmation, biochemical, luminescence, single concentration. recombinant SENP6, Z-RLRGG-aminoluciferin luminescence. 6,200 tested, 58% active. AID 488915, 2010. inhibition, % at 12.5 µM. shares compounds with SENP7 block
SENP7 conf: SENP7 protease inhibitors, retest, confirmation, biochemical, luminescence, single concentration; 6,200 tested, 69% active; AID 488917, 2010; inhibition, % at 12.5 µM; shares compounds with SENP7 block; recombinant SENP7, Z-RLRGG-aminoluciferin luminescence, 40 min
Casp3 SENP sel: caspase-3 protease inhibitors, confirmation, selectivity assay for SENP inhibitor project, biochemical, single concentration. shares compounds with SENP7 block. purified caspase-3, Z-DEVD-aminoluciferin luminescence, 60 min. inhibition, % at 12.5 µM. 6,200 tested, 60% active;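 active = mean inhibition above about 50%, limit read from the data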
Target sequence (P42574 28-227 limits assumed): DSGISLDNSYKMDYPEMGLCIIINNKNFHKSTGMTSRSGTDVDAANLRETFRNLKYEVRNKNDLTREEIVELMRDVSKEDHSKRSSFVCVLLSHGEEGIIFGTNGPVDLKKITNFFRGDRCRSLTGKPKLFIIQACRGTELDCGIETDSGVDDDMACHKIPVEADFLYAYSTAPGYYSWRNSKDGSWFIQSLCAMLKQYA
SENP luc ctr: luminescence interference (SENP counter-screen) | Pre-incubated SENP8/Z-RLRGG-aminoluciferin, luciferase luminescence interference | shares compounds with SENP7 block | 6,200 tested, 39% active | inhibition, % at 12.5 µM;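 active = mean inhibition above about 50% when retested at one dose, limit read from the data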
Large screens that a line does not name were inactive (follow-up assays come after a bar, where shown).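 The calls were made as follows, unless noted: active = mean inhibition above about 50% in the one-dose retest (limit read from the data); inactive = the rest.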

O=C(CC(c1cccs1)S(=O)(=O)c1ccccc1)c1ccc(F)cc1 (centres undefined)	SENP6 inh 52.4 | SENP8 confirm inactive | SENP6 conf inactive | SENP7 conf inactive | Casp3 SENP sel inactive | SENP luc ctr inactive
COc1cccc(NC(=O)C2(C)CCN2C(=O)CC2CCCC2)c1 (centres undefined)	none (no result: SENP7 block, PPC-1+TRAIL kill, SENP8 block-2, SENP6 inh)
CCN1C(=O)CCC(C(=O)O)C1c1ccc(OC)cc1 (centres undefined)	none
COCC(=O)Nc1ccc(OCc2ccccc2)cc1	none
c1ccc(-c2noc(C3CCCCC3)n2)nc1	SENP7 block 55.3, SENP6 inh 59.0 | SENP8 confirm inactive | SENP6 conf 50.4 | SENP7 conf 82.7 | Casp3 SENP sel 79.4 | SENP luc ctr inactive
COc1cccc(-c2nc3ccccc3s2)c1	SENP7 block 96, SENP8 block-2 95, SENP6 inh 92 | SENP8 confirm 96 | SENP6 conf 98 | SENP7 conf 102 | Casp3 SENP sel 95 | SENP luc ctr 95
Nc1nc2sc3c(c2cc1C(=O)N1CCOCC1)CCCC3	none
Cc1cccc(NC(=S)NNC(=O)c2csc3c2CCCC3)c1	SENP8 block-2 61.1 | SENP8 confirm inactive | SENP6 conf inactive | SENP7 conf inactive | Casp3 SENP sel inactive | SENP luc ctr inactive
COc1ccc2oc(C(=O)Nc3nccs3)c(C)c2c1	SENP7 block 83.3 (no result: PPC-1+TRAIL kill) | SENP8 confirm inactive | SENP6 conf inactive | SENP7 conf inactive | Casp3 SENP sel inactive | SENP luc ctr inactive
Cc1ccc(NC(=O)c2sccc2C)nc1	SENP7 block 99, SENP8 block-2 92, SENP6 inh 99 (no result: PPC-1+TRAIL kill) | SENP8 confirm 94 | SENP6 conf 95 | SENP7 conf 102 | Casp3 SENP sel 98 | SENP luc ctr 92
COc1ccc(-c2csc(N3C(=O)CNC3=S)n2)cc1	none (no result: SENP7 block, SENP8 block-2, SENP6 inh)
COC(=O)C(=Cc1ccncc1)c1cccc2ccccc12	none (no result: SENP7 block, PPC-1+TRAIL kill, SENP8 block-2, SENP6 inh)
O=C(C1CCCCC1)N1CCCc2ccccc21	none
CCC(C)(C)NC(=O)CN(C(=O)CCC(=O)Nc1nccs1)c1ccc(C)cc1	none (no result: PPC-1+TRAIL kill)
CC(=O)OCC1=C[C@@H]2OC(=O)C3=CO[C@@H](O[C@@H]4O[C@H](CO)[C@@H](O)[C@H](O)[C@H]4O)[C@H]1[C@@H]32	none (no result: PPC-1+TRAIL kill)
O=C(Nc1c(-c2ccc3c(c2)OCO3)[nH][nH]c1=O)c1ccc2c(c1)OCO2	none (no result: SENP7 block, PPC-1+TRAIL kill, SENP8 block-2, SENP6 inh)
O=C(Oc1ccc(/C=N/O)cc1)c1ccccc1	SENP7 block 80, SENP6 inh 78 | SENP8 confirm 66 | SENP6 conf 65 | SENP7 conf 89 | Casp3 SENP sel 72 | SENP luc ctr 79
COc1ccc(Cl)cc1NC(=O)CCNC(=O)Cn1ccc2ccccc2c1=O	none (no result: PPC-1+TRAIL kill)
O=C1CCC(=O)N1c1ccc(NC2CCN(Cc3ccccc3)CC2)c([N+](=O)[O-])c1	none
CN(C)S(=O)(=O)Oc1cccc(C(=O)Nc2ccc(Cl)c(Cl)c2)c1	SENP8 block-2 55, SENP6 inh 64 | SENP8 confirm inactive | SENP6 conf 67 | SENP7 conf 86 | Casp3 SENP sel inactive | SENP luc ctr inactive
O=C(Nc1cc(-c2ccccc2)[nH]n1)c1ccccc1	SENP7 block 62, SENP8 block-2 59, SENP6 inh 80 | SENP8 confirm 68 | SENP6 conf 62 | SENP7 conf 88 | Casp3 SENP sel 63 | SENP luc ctr 71
CCCc1nc(-c2ccc(-c3ccc(F)cc3)cc2)no1	SENP7 block 57.1, SENP6 inh 51.5 | SENP8 confirm inactive | SENP6 conf inactive | SENP7 conf inactive | Casp3 SENP sel inactive | SENP luc ctr inactive
CC1/C(=N/O)CC(c2ccccc2)NC1c1ccccc1 (centres undefined)	SENP7 block 88.8 | SENP8 confirm inactive | SENP6 conf inactive | SENP7 conf inactive | Casp3 SENP sel inactive | SENP luc ctr inactive
O=S(=O)(Nc1ccc(O)c2ccccc12)c1cccs1	SENP6 inh 63 (no result: PPC-1+TRAIL kill) | SENP8 confirm inactive | SENP6 conf inactive | SENP7 conf inactive | Casp3 SENP sel inactive | SENP luc ctr inactive
Nc1c(C(=O)O)cnc2c(-c3ccc(Cl)cc3)cnn12	SENP7 block 100, SENP8 block-2 98, SENP6 inh 95 | SENP8 confirm 52 | SENP6 conf 100 | SENP7 conf 103 | Casp3 SENP sel 98 | SENP luc ctr 96
N#CCC(=O)Nc1nc(-c2ccc3c(c2)OCCO3)cs1	SENP7 block 61, SENP8 block-2 82, SENP6 inh 89 | SENP8 confirm 53 | SENP6 conf 67 | SENP7 conf 89 | Casp3 SENP sel 68 | SENP luc ctr inactive
Cc1ccc(/C=c2/sc3n(c2=O)CCCN=3)o1	none
Cc1onc(-c2ccccc2)c1CNC(=O)Nc1ccccc1	none
Cc1ccc(S(=O)(=O)N2CCOCC2)cc1C(=O)NCCc1ccc(Cl)cc1	none (no result: PPC-1+TRAIL kill)
COc1cc([N+](=O)[O-])cc(/C=N/NC(=O)c2cc(C)nc3ccccc23)c1O	none
Oc1ccc(-c2nc3ccccc3s2)c(O)c1	SENP7 block 86, SENP8 block-2 88, SENP6 inh 97 | SENP8 confirm 95 | SENP6 conf 94 | SENP7 conf 101 | Casp3 SENP sel 75 | SENP luc ctr 78
CC(C)OCCCNC(=O)c1cc2c(s1)CS(=O)(=O)C2	SENP7 block 97.8 | SENP8 confirm inactive | SENP6 conf inactive | SENP7 conf inactive | Casp3 SENP sel inactive | SENP luc ctr inactive
CC(=O)c1cnc2c(-c3ccc(Cl)cc3)cnn2c1C	none
O=c1c2c(nc3cc(-c4ccccc4)[nH]n13)CCC2	SENP6 inh 57 | SENP8 confirm inactive | SENP6 conf inactive | SENP7 conf inactive | Casp3 SENP sel inactive | SENP luc ctr inactive
